# Data from PubChem BioAssay (NCI).
# Compounds without any hit were thinned out: in the full panel of roughly 79,000, 15% have a hit. Values without a mark were called inactive. Calls of active or inactive are those of the source. Rule as the data show it: active = growth inhibition above about 70%; inactive = the rest.
# What was measured:
# [1] = NCI Yeast Anticancer Drug Screen. Data for the rad52 strain (AID 147);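 also: 0% = growth of vehicle-treated control cultures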; conditions: S. cerevisiae rad52 mutant growth inhibition, active compounds read high
# Outline: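 Yeast strain carrying a DNA damage repair alteration was exposed to test compounds. Growth inhibition was measured relative to vehicle-treated controls.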
# [2] = NCI Yeast Anticancer Drug Screen. Data for the wt1 strain (AID 149);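 also: 0% = growth of vehicle-treated wt1 cultures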; conditions: S. cerevisiae wt1 strain (SPY 50644) growth inhibition, active compounds read high
# Outline: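 Growth inhibition read against vehicle controls after compound exposure of the wt1 yeast strain.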
# [3] = NCI Yeast Anticancer Drug Screen. Data for the rad50EPP+ strain (AID 151);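 also: 0% = growth of vehicle-treated control cultures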; conditions: S. cerevisiae rad50 mutant strain, active compounds read high
# Outline: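 Yeast strain carrying rad50 alteration (rad50EPP+) exposed to compounds; growth inhibition measured relative to vehicle-treated controls.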
# [4] = NCI Yeast Anticancer Drug Screen. Data for the mgt1 strain (AID 153); conditions: S. cerevisiae mgt1 mutant growth inhibition, active compounds read high
# Outline: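 Yeast mgt1 strain (DNA repair/cell-cycle alteration panel) exposed to compounds; growth inhibition measured relative to vehicle-treated controls.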
# [5] = NCI Yeast Anticancer Drug Screen. Data for the rad50 strain (AID 155);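 also: 0% = growth of vehicle-only cultures of the same strain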; conditions: S. cerevisiae rad50 strain growth inhibition, active compounds read high
# Outline: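 Readout: growth inhibition relative to vehicle-treated cultures. Compound exposure was carried out in a genetically defined yeast strain deficient in DNA damage repair.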
# [6] = NCI Yeast Anticancer Drug Screen. Data for the mec2-1 strain (AID 157); conditions: S. cerevisiae mec2-1 strain, active compounds read high
# Outline: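 mec2-1 yeast strain, carrying an alteration in DNA damage repair or cell cycle control, was exposed to compounds; growth inhibition was measured relative to vehicle-treated controls.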
# [7] = NCI Yeast Anticancer Drug Screen. Data for the rad14 strain (AID 159);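 also: 0% = growth of vehicle-treated control cultures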; conditions: S. cerevisiae rad14 strain growth inhibition, active compounds read high
# Outline: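 Growth inhibition vs vehicle controls; genetically altered yeast strain (DNA damage repair defect) treated with test compounds.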
# [8] = NCI Yeast Anticancer Drug Screen. Data for the sgs1 mgt1 strain (AID 161);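 also: 0% = growth of cultures given vehicle only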; conditions: S. cerevisiae sgs1 mgt1 strain, active compounds read high
# Outline: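 Compounds are added to genetically altered yeast, and growth is compared with cultures given vehicle alone to give percent inhibition.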
# [9] = NCI Yeast Anticancer Drug Screen. Data for the CLN2oe strain (AID 163);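 also: 0% = growth of vehicle-only control cultures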; conditions: S. cerevisiae CLN2oe strain, active compounds read high
# Outline: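 Yeast cells carrying a defined cell-cycle control alteration were exposed to test compounds. Growth inhibition was scored against vehicle-treated control cultures.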
# [10] = NCI Yeast Anticancer Drug Screen. Data for the cln2 rad14 strain (AID 165);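 also: 0% = growth equal to vehicle treated cultures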; conditions: S. cerevisiae cln2 rad14 strain, active compounds read high
# Outline: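 Yeast carrying cln2 and rad14 alterations (cell cycle control and DNA damage repair) were exposed to compounds. Growth inhibition was measured against vehicle-treated controls.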
# [11] = NCI Yeast Anticancer Drug Screen. Data for the bub3 strain (AID 167); conditions: S. cerevisiae bub3 mutant strain, active compounds read high
# Outline: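 Readout: yeast growth inhibition, expressed relative to vehicle-only wells. The test organism is a mutant strain from a panel with lesions in DNA repair or checkpoint genes.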
# [12] = NCI Yeast Anticancer Drug Screen. Data for the wt2 strain (AID 169);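 also: 0% = growth of vehicle-treated yeast cultures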; conditions: S. cerevisiae wt2 strain growth inhibition, active compounds read high
# Outline: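 Yeast cells were exposed to test compounds, and growth inhibition was measured relative to vehicle-treated controls.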
# [13] = NCI Yeast Anticancer Drug Screen. Data for the mlh1 strain (AID 171);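 also: 0% = growth of vehicle-treated control cultures of the same strain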; conditions: S. cerevisiae mlh1 strain growth inhibition, active compounds read high
# Outline: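 Yeast carrying a defined genetic alteration in DNA damage repair or cell cycle control were exposed to test compounds. Growth inhibition was measured relative to vehicle-treated controls.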
# [14] = NCI Yeast Anticancer Drug Screen. Data for the sgs1 strain (AID 173);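 also: 0% = growth of vehicle-only control cultures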; conditions: S. cerevisiae sgs1 mutant, active compounds read high
# Outline: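 Yeast mutant strains carrying defined defects in DNA damage repair or cell cycle control were exposed to test compounds. Growth inhibition was scored against vehicle-treated controls.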
# [15] = NCI Yeast Anticancer Drug Screen. Data for the mlh1 rad18 strain (AID 175); conditions: S. cerevisiae mlh1 rad18 strain growth inhibition, active compounds read high
# Outline: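 Growth inhibition of the yeast strain was measured after compound exposure and expressed relative to vehicle-treated controls. The strain carries defined defects in DNA damage repair.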
# [16] = NCI Yeast Anticancer Drug Screen. Data for the rad18 strain (AID 177); conditions: S. cerevisiae rad18 mutant growth inhibition, active compounds read high
# Outline: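 Yeast carrying a defined DNA damage repair alteration were exposed to compounds. Growth inhibition was expressed relative to vehicle-treated controls.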
# [17] = at 5.0 µM (retest, dose inferred, filed as 0.5)
# [18] = at 50.0 µM (retest, dose inferred, filed as 5.0)
smiles,measurement,setting,value
COC1CC(CC2CCC(C)C(C(C)C(=O)O)O2)OC2(OC(C)(C3CCC(C)(C4OC(C5OC(O)(CO)C(C)CC5C)CC4C)O3)CC2C)C1C (stereo not drawn),growth inhibition,[1]; at 1.2 µM,17%
same,growth inhibition,[1]; at 3.7 µM,-3%
same,growth inhibition,[1]; at 11.0 µM,22%
same,growth inhibition,[1]; at 33.0 µM,93% (active)
same,growth inhibition,[1]; at 100.0 µM,98% (active)
same,growth inhibition,[2]; at 1.2 µM,-2%
same,growth inhibition,[2]; at 3.7 µM,-9%
same,growth inhibition,[2]; at 11.0 µM,5%
same,growth inhibition,[2]; at 33.0 µM,93% (active)
same,growth inhibition,[2]; at 100.0 µM,98% (active)
same,growth inhibition,[3]; at 1.2 µM,-12%
same,growth inhibition,[3]; at 3.7 µM,0%
same,growth inhibition,[3]; at 11.0 µM,-12%
same,growth inhibition,[3]; at 33.0 µM,40%
same,growth inhibition,[3]; at 100.0 µM,90% (active)
same,growth inhibition,[4]; at 1.2 µM,14%
same,growth inhibition,[4]; at 3.7 µM,-5%
same,growth inhibition,[4]; at 11.0 µM,27%
same,growth inhibition,[4]; at 33.0 µM,91% (active)
same,growth inhibition,[4]; at 100.0 µM,98% (active)
same,growth inhibition,[5]; at 1.2 µM,24%
same,growth inhibition,[5]; at 3.7 µM,19%
same,growth inhibition,[5]; [17],36%
same,growth inhibition,[5]; at 11.0 µM,34%
same,growth inhibition,[5]; at 33.0 µM,96% (active)
same,growth inhibition,[5]; [18],95% (active)
same,growth inhibition,[5]; at 50.0 µM,84.6% (active)
same,growth inhibition,[5]; at 100.0 µM,98% (active)
same,growth inhibition,[6]; at 1.2 µM,-2%
same,growth inhibition,[6]; at 3.7 µM,-7%
same,growth inhibition,[6]; [17],28%
same,growth inhibition,[6]; at 11.0 µM,12%
same,growth inhibition,[6]; at 33.0 µM,90% (active)
same,growth inhibition,[6]; [18],95% (active)
same,growth inhibition,[6]; at 50.0 µM,90% (active)
same,growth inhibition,[6]; at 100.0 µM,97% (active)
same,growth inhibition,[7]; at 1.2 µM,5%
same,growth inhibition,[7]; at 3.7 µM,-6%
same,growth inhibition,[7]; at 11.0 µM,-4%
same,growth inhibition,[7]; at 33.0 µM,89% (active)
same,growth inhibition,[7]; at 100.0 µM,96% (active)
same,growth inhibition,[8]; [17],-1%
same,growth inhibition,[8]; [18],91% (active)
same,growth inhibition,[8]; at 50.0 µM,89% (active)
same,growth inhibition,[9]; at 1.2 µM,-46%
same,growth inhibition,[9]; at 3.7 µM,-22%
same,growth inhibition,[9]; at 11.0 µM,50%
same,growth inhibition,[9]; at 33.0 µM,93% (active)
same,growth inhibition,[9]; at 100.0 µM,96% (active)
same,growth inhibition,[10]; [17],26%
same,growth inhibition,[10]; [18],88% (active)
same,growth inhibition,[10]; at 50.0 µM,84% (active)
same,growth inhibition,[11]; at 1.2 µM,-4%
same,growth inhibition,[11]; at 3.7 µM,-4%
same,growth inhibition,[11]; [17],3%
same,growth inhibition,[11]; at 11.0 µM,25%
same,growth inhibition,[11]; at 33.0 µM,84% (active)
same,growth inhibition,[11]; [18],82% (active)
same,growth inhibition,[11]; at 50.0 µM,86.3% (active)
same,growth inhibition,[11]; at 100.0 µM,97% (active)
same,growth inhibition,[12]; at 1.2 µM,-46%
same,growth inhibition,[12]; at 3.7 µM,-46%
same,growth inhibition,[12]; at 11.0 µM,-18%
same,growth inhibition,[12]; at 33.0 µM,60%
same,growth inhibition,[12]; at 100.0 µM,91% (active)
same,growth inhibition,[13]; at 1.2 µM,-3%
same,growth inhibition,[13]; at 3.7 µM,-15%
same,growth inhibition,[13]; at 11.0 µM,0%
same,growth inhibition,[13]; at 33.0 µM,83% (active)
same,growth inhibition,[13]; at 100.0 µM,97% (active)
same,growth inhibition,[14]; at 1.2 µM,-36%
same,growth inhibition,[14]; at 3.7 µM,-22%
same,growth inhibition,[14]; at 11.0 µM,-12%
same,growth inhibition,[14]; at 33.0 µM,88% (active)
same,growth inhibition,[14]; at 100.0 µM,97% (active)
same,growth inhibition,[15]; [17],30%
same,growth inhibition,[15]; [18],96% (active)
same,growth inhibition,[15]; at 50.0 µM,87.8% (active)
same,growth inhibition,[16]; at 1.2 µM,-17%
same,growth inhibition,[16]; at 3.7 µM,-25%
same,growth inhibition,[16]; at 11.0 µM,-11%
same,growth inhibition,[16]; at 33.0 µM,93% (active)
same,growth inhibition,[16]; at 100.0 µM,97% (active)
